Screening data: PubChem BioAssay, several laboratories
PKA-R2B activ: activates the human PKA-R2B holoenzyme complex; activation, % at 11.4 µM; actives 0.079% (n = 340,000); AID 504700; P22694+P31323; PKA-R2B holoenzyme dissociation, Cy5-IP20 fluorescence polarization; R2B truncated from residue 108, S112A mutant; 0% DMSO only, 100% 113 µM cGMP;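 active = activation above a cutoff set at the mean over all compounds plus 3 SD, cut at about 18% in these data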;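 also: higher means more holoenzyme dissociation and a rise in polarization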
Target sequence (P31323 whole entry, looked up, other chains not shown, the tested form may be a part): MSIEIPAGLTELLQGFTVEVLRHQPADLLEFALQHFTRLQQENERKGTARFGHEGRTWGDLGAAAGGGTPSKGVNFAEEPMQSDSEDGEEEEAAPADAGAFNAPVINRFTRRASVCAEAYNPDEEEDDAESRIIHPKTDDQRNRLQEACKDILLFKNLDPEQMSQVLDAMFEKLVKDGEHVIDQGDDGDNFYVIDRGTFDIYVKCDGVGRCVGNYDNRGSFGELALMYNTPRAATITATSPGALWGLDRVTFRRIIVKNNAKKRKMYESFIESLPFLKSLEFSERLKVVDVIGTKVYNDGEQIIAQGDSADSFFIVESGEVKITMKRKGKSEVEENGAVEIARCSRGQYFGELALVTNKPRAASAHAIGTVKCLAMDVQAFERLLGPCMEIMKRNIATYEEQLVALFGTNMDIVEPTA
ANO1 block: inhibitors of mouse TMEM16A calcium-activated chloride channel | Q8BHY3 | HEK293 TMEM16A/YFP iodide influx fluorescence, ionomycin | normalized B-score (activity score, 25-100; higher = stronger inhibition) at 10 µM | actives 1.2% (n = 310,000) | AID 588511;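 active = ratio plate-corrected score three or more library SD toward inhibition, starting fluorescence score within five deviations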;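 also: score derived from kinetic fluorescence span divided by baseline fluorescence per well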
CHT block: inhibits the human high affinity choline transporter; Q9GZV3; CHT-expressing cells, membrane potential dye, choline response; active compounds read low; B-score at 10 µM; actives 0.86% (n = 310,000);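 active = B-score over 3 SD under the library average, and starting fluorescence ratio not unusually high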;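 also: choline stimulus applied at its EC90 after an EC20 pre-addition; B-score computed on integrated fluorescence ratio after choline addition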
ANO1 activ: mouse TMEM16A channel activation, primary screen | Q8BHY3 | HEK293 TMEM16A/YFP-H148Q/I152L, iodide quench fluorescence; active compounds read low | B-score at 10 µM | actives 0.3% (n = 340,000);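 active = fluorescence-ratio B-score plate-corrected deviation score at least 3 library SD below zero, with starting fluorescence score within 5 deviations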;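 also: channel opened by trigger with iodide after compound preincubation; score built on the fluorescence ratio of max minus min over baseline; more negative score means more quench and so TMEM16A activation or potentiation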
PKA-R1A act: activators of PKA-R1A complex. P00514+P68181. actives 0.083% (n = 340,000). activation, % at 11.4 µM. PKA-R1A dissociation, Cy5-IP20 fluorescence polarization; scaled: DMSO 0%, 113 µM cGMP 100%. AID 504707;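 active = percent activation above the mean of all tested compounds plus 3 SD, cut at about 19% in these data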;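 also: higher means more PKAc released from R1A so a rise in polarization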
CHT PAM: allosterically activates the human high affinity choline transporter; CHT-expressing cells, membrane potential dye, choline EC20; active compounds read high; LV-AA mutant CHT in HEK293 cells; B-score at 10 µM; actives 0.49% (n = 310,000); Q9GZV3;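 active = initial fluorescence not abnormally high and integrated response B-score, plate-corrected, over 3 SD above library mean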
CHT activ conf: confirmation of human choline transporter (CHT) activators; shares compounds with CHT PAM; CHT-expressing cells, membrane potential dye fluorescence (FDSS); % of choline EC20–EC90 response window; HEK293 expressing CHT LV-AA mutant; choline added at its EC20; activation, % at 10 µM; actives 91% (n = 2,500);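 active = primary screen active, with duplicate mean activation above negative control mean plus 3 SD, cut at about 11% in these data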
HEK293 MP dye: activity in parental HEK293 cells lacking CHT. shares compounds with CHT PAM. membrane potential dye fluorescence (FDSS); measured after EC20 choline addition. ratio readout change at 10 µM, hits read low. actives 62% (n = 2,500);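 active = duplicate-averaged ratio beyond 3 SD from buffer wells, up or down, though filed actives are nearly all decreases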
An asterisk follows results filed as active. This is a sample that favours compounds with a hit; in the whole collection about 2.5% have one here.

For COC(=O)c1cc2c(C)[nH]c(C)c2cc(C(=O)OC)c1=O the results were PKA-R2B activ -5, ANO1 block inactive, CHT block inactive, ANO1 activ inactive, PKA-R1A act 2, CHT PAM inactive, CHT activ conf 30* and HEK293 MP dye -45*.
Screening Cc1cc(C(=O)CSc2nnc(N)s2)c(C)n1Cc1cccs1 returned PKA-R2B activ 11, ANO1 block inactive, CHT block inactive, ANO1 activ inactive, PKA-R1A act 3 and CHT PAM inactive.
O=C(c1nc2ccccn2c1CN1CCCC(O)C1)N1CCN(C2CCCCC2)CC1 (configuration not stated) was read as PKA-R2B activ -6, ANO1 block inactive, CHT block inactive, ANO1 activ inactive, PKA-R1A act -8, CHT PAM inactive, CHT activ conf 75* and HEK293 MP dye -57*.
Screening Cc1cc2oc(C(=O)Nc3ccc(S(=O)(=O)Nc4onc(C)c4C)cc3)cc(=O)c2cc1Cl returned PKA-R2B activ -7, ANO1 block inactive, CHT block inactive, ANO1 activ inactive, PKA-R1A act -13, CHT PAM inactive, CHT activ conf 37* and HEK293 MP dye -35*.
For CC(Sc1nnc(-c2ccc(Cl)cc2Cl)n1Cc1ccccc1)C(=O)Nc1nccs1 (configuration not stated) the results were PKA-R2B activ -8, ANO1 block inactive, CHT block inactive, ANO1 activ inactive, PKA-R1A act -5, CHT PAM 7.1*, CHT activ conf 35* and HEK293 MP dye inactive.
For COc1ccc(C)cc1N1CC(C(=O)Nc2cccc(C(=O)NC3CC3)c2)CC1=O (configuration not stated) the results were PKA-R2B activ -8 and PKA-R1A act 0.
For Cc1c(O)ccc2c(CN3CCN(CCO)CC3)cc(=O)oc12 the results were PKA-R2B activ -8, ANO1 block inactive, CHT block inactive, ANO1 activ inactive, PKA-R1A act -6, CHT PAM 17*, CHT activ conf 66* and HEK293 MP dye -70*.
`Clc1ccc(Cn2ncc3c(NCc4ccco4)ncnc32)c(Cl)c1` gave ANO1 block inactive, CHT block inactive and CHT PAM inactive.
`Cc1cc(NCCN(C)C)n2nc(-c3cccs3)cc2n1` gave PKA-R2B activ -1, ANO1 block inactive, CHT block inactive, ANO1 activ inactive, PKA-R1A act 3, CHT PAM 10*, CHT activ conf 47* and HEK293 MP dye -89*.
`CC1Cc2cc(S(=O)(=O)N3CCN(c4ccccc4F)CC3)ccc2N1C(=O)C1CC1` (configuration not stated) gave PKA-R2B activ 0, ANO1 block inactive, CHT block inactive, ANO1 activ inactive, PKA-R1A act -2, CHT PAM 7.5*, CHT activ conf 20* and HEK293 MP dye inactive.
CCCN(Cc1nnc(-c2cccs2)o1)C(=O)CN1C(=O)NC2(CCCCC2C)C1=O (configuration not stated) was read as PKA-R2B activ 1, ANO1 activ inactive and PKA-R1A act 3.
Screening Nc1ccc(CCn2ccnc2)cc1 returned PKA-R2B activ 13, ANO1 block inactive, CHT block inactive, PKA-R1A act -3 and CHT PAM inactive.
